Reference: PubChem BioAssay AID624125 (The Scripps Research Institute Molecular Screening Center, 2012)
Out of some 360,000 compounds screened, about 2,600 (0.72%) were called active.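 How the source made its calls: active means inhibition above its plate's cutoff, the mean inhibition of sample wells plus 3 SD (cut at about 27% in these data); inactive means the rest.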 The entries come from a sample that favours actives as a whole.

molecular target: Muscarinic acetylcholine receptor M4 (Homo sapiens) (UniProt P08173); experiment: CHRM4 blockers of acetylcholine calcium response – CHO cells, Fluo-8 calcium fluorescence, primary screen (AID 624125); conditions: CHO-hM4 cells, ACh EC80, Fluo-8 calcium fluorescence; at 3 µM; stronger effect = higher value;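 further: 0% = acetylcholine EC80 with DMSO and 100% = DMSO without agonist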
Sequence (P08173 whole entry, looked up): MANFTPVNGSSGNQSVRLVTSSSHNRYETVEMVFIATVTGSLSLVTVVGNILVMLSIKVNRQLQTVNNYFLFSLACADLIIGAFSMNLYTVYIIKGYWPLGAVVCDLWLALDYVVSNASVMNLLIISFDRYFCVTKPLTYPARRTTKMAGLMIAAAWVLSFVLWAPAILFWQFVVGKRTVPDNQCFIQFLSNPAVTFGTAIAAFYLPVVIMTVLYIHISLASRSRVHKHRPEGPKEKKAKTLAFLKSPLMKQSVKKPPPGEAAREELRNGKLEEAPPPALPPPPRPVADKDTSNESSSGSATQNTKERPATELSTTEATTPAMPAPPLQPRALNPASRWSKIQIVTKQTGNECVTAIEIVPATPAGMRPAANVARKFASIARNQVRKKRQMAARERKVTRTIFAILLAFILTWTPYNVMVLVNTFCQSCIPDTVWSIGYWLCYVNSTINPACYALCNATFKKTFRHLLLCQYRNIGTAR

inhibition, inactive:
Cc1cccc(C)c1Nc1nnc(SCC(=O)NCCCN2CCCC2=O)s1 -0.57%
OCCC1CN(Cc2cccc(O)c2)CCN1CCc1ccccc1 (centres undefined) -6.17%
COc1ccc(CC2(CO)CCN(Cc3cnn(C)c3)CC2)cc1 -5.66%
CSCCC1NC(=O)N(CC(=O)Nc2cccc(S(=O)(=O)N3CCCCCC3)c2)C1=O (centres undefined) -15.2%
Cc1ccc(C(=O)N(CN2CCCC2=O)c2ccc(F)cc2)cc1 6.56%
CCC1CCC/C1=N\NC(=O)c1ccc(Cl)cc1 (centres undefined) 6.05%
CCCCN(CCCC)CCC(O)c1cc2c(Cl)cc(Cl)cc2c2cc(C(F)(F)F)ccc12 (centres undefined) -6.99%
CCCCc1nc2ccc(F)cc2cc1C -4.37%
CN(CCN1CCOCC1)Cc1nc(-c2ccc3c(c2)OCO3)no1 8.12%
Cc1ccc(C)c(S(=O)(=O)Nc2cccc(-n3cnnn3)c2)c1 4.01%
CN(C)CCOC1c2ccccc2-c2ccccc21 3.09%
CN(C)CCCNC(=O)c1cc(C(=O)Cc2ccc(Cl)cc2)c[nH]1 -5.01%
CCC(C(=O)Nc1ccc(C(C)C)cc1)c1ccccc1 (centres undefined) 23.7%
Fc1cccc(Cc2c(-c3ccc(Cl)cc3)nc3ccc(Cl)cn23)c1 -24.1%
CCC(=O)c1ccc(OCC(=O)N(CC)CC2COc3ccccc3O2)cc1 (centres undefined) -18.3%
COc1ccccc1S(=O)(=O)NCc1ccc(C(=O)N(C)Cc2ccc(F)cc2)cc1 0.25%
CCOC(=O)c1nnn(-c2nonc2-n2cccc2)c1CN1CCC(C(=O)OCC)CC1 0.5%
O=C(NCc1ccc2c(c1)OCO2)C1CCCN(S(=O)(=O)c2cccs2)C1 (centres undefined) -10.7%
Cc1ccc(C(C)C)cc1OCCN1CCCC1 9.89%
CCOCCCNC(=O)C(NC(=O)c1ccc(=O)[nH]c1)c1ccc(C)cc1 (centres undefined) -5.59%

inhibition, active:
COc1ccc(S(=O)(=O)/N=C2\C=C(NS(=O)(=O)c3ccccc3)C(=O)c3ccccc32)cc1 27.9%
Cc1cccc(CSc2nc3c(c(=O)n2C)SCC3)c1 30.4%
CCN(CC)Cc1nc2sc(C)c(C)c2c(=O)[nH]1 34.7%
CCN1CCN(c2cc3nc(C)n(Cc4ccccc4)c(=O)c3cc2NC(=O)c2ccccc2F)CC1 84.6%
